Compounds with a hit are over-represented: about 2.4% of the library has one in this group of screens.
D2 antag = antagonizes the human D2 dopamine receptor; HEK293 TREx D2 cells, calcium flux, dopamine EC80; 340,000 tested, 2% active; inhibition, % at 10 µM; P14416; in the data active means inhibition above about 30%; inactive means below that, where a call was filed; further: 0% is about no effect
Target sequence (P14416 whole entry, looked up): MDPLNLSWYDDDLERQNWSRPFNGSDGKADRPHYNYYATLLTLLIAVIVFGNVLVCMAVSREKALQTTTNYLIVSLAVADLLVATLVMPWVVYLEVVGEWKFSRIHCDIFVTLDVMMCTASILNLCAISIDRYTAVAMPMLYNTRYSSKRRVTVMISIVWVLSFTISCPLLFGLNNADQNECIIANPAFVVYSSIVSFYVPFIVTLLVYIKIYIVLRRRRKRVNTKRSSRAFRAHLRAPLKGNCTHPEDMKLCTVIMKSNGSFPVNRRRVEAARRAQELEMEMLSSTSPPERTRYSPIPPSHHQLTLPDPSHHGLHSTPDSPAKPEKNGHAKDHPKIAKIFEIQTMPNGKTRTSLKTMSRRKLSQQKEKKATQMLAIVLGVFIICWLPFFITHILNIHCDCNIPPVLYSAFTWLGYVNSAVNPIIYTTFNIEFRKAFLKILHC
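Tetracycline-induced HEK293 TREx cells expressing D2 receptor forced-coupled to calcium signalling, loaded with no-wash calcium dye. Compounds added and calcium flux read 180 s, then dopamine added at EC80 and read a further 180 s.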
D2 ag-1 = D2 dopamine receptor (human) agonism. AID 485358. 340,000 tested, 0.53% active. activation, % at 2 µM. HEK293 T-REx D2 cells, calcium flux agonist mode;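 active means activation over 3 SD above normal in the single-dose calcium agonist read, cut at about 30% in these data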; further: 0% is about no effect
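Calcium-flux readout, 1 cycle/sec over 180 s following compound pin transfer, in inducible HEK293 Trex D2 cells (force-coupled); dopamine controls included. Positive calcium responses during this window marked compounds as potential agonists.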
D2 PAM-1 = D2 dopamine receptor (human) potentiation. P14416. HEK293 T-REx D2, calcium flux, EC20 dopamine potentiation. potentiation, % at 10 µM. 340,000 tested, 0.34% active. AID 485347;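 active means potentiation over 3 SD above the plate norm, cut at about 30% in these data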; further: 0% is about no effect
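Using a no-wash calcium dye in inducible, force-coupled HEK293 Trex cells expressing D2, we tracked fluorescence each second for 180 s after compound, then for 180 s after EC20 dopamine to detect augmented signalling.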
D2 PAM-2 = positive allosteric modulators of human D2 dopamine receptor; P14416; DiscoveRx D2 beta-arrestin cells, luminescence, 90 min; 100% = 57 uM dopamine signal; potentiation, % (test concentration not listed); 360,000 tested, 0.23% active; AID 624464; in the data active means potentiation above about 50%; inconclusive means mostly about 30% to 49%
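PathHunter beta-arrestin assay in DiscoveRx D2 cells. Compounds were added with an EC20 of dopamine (50 nM final) for 90 min at 37 deg C. Luminescence was read 1 h after detection reagent, with 57 uM dopamine as the EC100 control.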
D2 ag-2 = activates the human D2 dopamine receptor | DiscoveRx PathHunter D2 beta-arrestin, luminescence, 90 min; 100% = 57 uM dopamine signal | P14416 | activation, % (concentration not given with the values) | 360,000 tested, 0.084% active | AID 624465; in the data active means activation above about 40%; inconclusive means between about 15% and that limit
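Agonist mode: compounds alone added to overnight-plated D2 PathHunter cells for 90 min at 37 C, with 57 uM final dopamine (EC100) defining full response. Beta-arrestin recruitment detected by chemiluminescent reagent, read after 1 h at ambient temperature.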
D3 ag = D3 receptor agonism confirmed, beta-arrestin readout | shares compounds with D2 ag-1 | Potency, µM (top dose mostly 76.9 µM), inactives show at the highest dose activation, usual class: activators | 2,300 tested, 4% active | AID 720506 | DiscoveRx D3 beta-arrestin cells, luminescence, 90 min;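 further: potency means the concentration at half of the fitted maximal effect; 100% = dopamine control response; nearly all actives have a fitted effect of over 70% in size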
D2 ag-3 = D2 receptor agonism, beta-arrestin counterscreen; 2,300 tested, 5.9% active; Potency, µM (top dose mostly 76.9 µM), for the others: at the top dose activation, actives largely listed as activators; DiscoveRx PathHunter D2 beta-arrestin, luminescence, 90 min; response scale: percent relative to full dopamine signal; shares compounds with D2 ag-1; further: potency means the concentration at half of the fitted maximal effect; % of control where 0% means no effect; nearly all actives have a fitted effect of over 70% in size
* marks the source's active call; other numbers are inactive results; ? = inconclusive; . = not tested or not shown; ! = not active in a repeat. Unless noted, the call rests on the fitted dose curve; in most records, active means well fitted activation curve with a large enough effect; inconclusive means small, poorly fitted or top-dose-only effect; inactive means flat fitted curve, though single readings scatter.

SMILES	D2 antag	D2 ag-1	D2 PAM-1	D2 PAM-2	D2 ag-2	D3 ag	D2 ag-3
Cn1nnc2cc(C(=O)N3CCCCCC3)ccc21	-15	0	-7	2	-1	.	.
O=C(CSc1ccc2nnc(-c3ccncc3)n2n1)NCC1CCCO1 (stereo unspecified)	13	0	12	-6	-5	-11%	-1%
CC(=O)Nc1ccc(C2=CC(=O)CC(C)(C)C2)cc1	-4	-1	1	-7	-10	-5%	-1%
O=C(CSCc1cc(=O)n2ccsc2n1)Nc1ccccc1	12	0	1	1	-3	.	.
Cc1noc(C)c1CSCC(=O)OCC(=O)Nc1ccc(OC(F)(F)F)cc1	.	.	.	-7	0	.	.
COc1ccc(C)cc1NC(=O)c1ccc(CN2CCN(c3ccccc3)CC2)cc1	89*	80*	-24	21	?	14%	?
Cc1nn(-c2ccccc2)c(Cl)c1C(=O)NNC(=O)c1ccncc1	7	0	4	9	-1	-8%	-4%
COc1cc(-c2noc(C)c2C#CC2(O)CCCCC2)cc(OC)c1OC	-18	72*	-17	-7	5	0%	3%
COc1ccc(/C=C/c2nnc(NC(=O)CSc3ccc(C)cc3)s2)cc1	.	.	.	-2	-3	.	.
O=C(Nc1cccc(S(=O)(=O)N2CCCCC2)c1)c1ccc(OCC2CCCO2)cc1 (stereo unspecified)	-1	0	-2	-2	-3	.	.
O=C(NCCc1cccs1)c1ccc(Cn2c(SCc3ccc(F)cc3)nc3cccnc32)cc1	.	0	3	.	.	.	.
C=CCNC(=O)c1oc2ccc(S(=O)(=O)N3CCCCC3)cc2c1C	-5	0	-1	-5	-1	.	.
CCCCNCCCOc1cccc(Cl)c1Cl	87*	49*	-35	-11	3	11%	12%
Nc1nonc1C(=O)NCCNCc1c(OCc2ccccc2F)ccc2ccccc12	16	-2	-34	-14	1	.	.
O=C(CN1CCCCC1)N1CCc2ccccc21	11	0	-21	-10	1	.	.
CCOC(=O)C1CCN(CC(O)COc2ccc(C(C)=O)cc2)CC1 (stereo unspecified)	31*	41*	-15	7	-7	4%	17%
Cc1ccc(O)c(C(CC(=O)NCC2(c3ccccc3)CCCC2)c2ccccc2)c1 (stereo unspecified)	.	-1	-3	.	.	.	.
Cc1cc(C)n2nc(-c3ccc(F)cc3)nc2n1	.	.	.	-6	3	27%	-5%
O=c1cc(CN2CCN(c3ccc(O)cc3)CC2)nc2scc(-c3ccccc3)n12	8	28	-7	-1	10	35µM*	18%
CNC[C@H]1OCc2ccccc2-c2ccccc2C(=O)N([C@@H](C)CO)C[C@H]1C	.	.	.	-3	-4	.	.
CC(=O)c1ccc(OCC(O)CN2CCN(Cc3ccccc3)CC2)cc1 (stereo unspecified)	17	9	-3	-3	-7	-21%	4%
Cc1ccc(/C=C/C(=O)OCC(=O)NCc2ccccc2)o1	-6	0	-4	7	-4	.	.
Cc1nc2ccccc2nc(=O)c1NNc1ccccc1	8	75*	-23	0	-3	-8%	-3%
O=C(c1ccc2c(c1)OCO2)N1CCCC(c2ccccc2)C1 (stereo unspecified)	55*	23	-4	-7	2	23%	26%
COc1cccc(CC(=O)N2CCC(n3nccc3NC(=O)C3CCOC3)CC2)c1 (stereo unspecified)	-10	2	7	-1	-1	.	.
Brc1ccc(CN2CCN(c3ccccn3)CC2)s1	69*	70*	-12	?	70*	?	3.5µM*
COc1cccc(CN2CCN(Cc3cc4ccccc4o3)CC2CCO)c1 (stereo unspecified)	14	43*	-10	-22	3	-1%	-3%

Screening results deposited in PubChem BioAssay by National Center for Advancing Translational Sciences (NCATS).
